# According to the OligoGym collection:
# Target: SAMD10
# Assay: pooled miR-30 sensor sort-seq; sequence = guide strand
# Conditions: shRNA
# Note: reference of the scale not given here.
row,Sequence,sensor-assay potency score (higher = more potent)
1,TGCTTCTTGAGCCACTTGCAGA,-1.33
2,ATAGTGGTCAGAGTACAGCCGG,-1.22
3,TAAATAAACAGACTCCCTGGGA,-0.205
4,ATGCTCTCAGCTGACACCGTGT,-1.22
5,TTACTTCTCATGAATAGAGGGG,0.161
6,TTGTGGGGACAGTGCTTCTTGA,-1.41
7,TAGACGAGGTAGTTGTGGGGAC,-0.47
8,TAAATAATGATGAAAGTGCTTG,-0.363
9,TGCAGGAGCTTGATTGGCCTGC,-1.14
10,TATGGTACAGGCCATAGTGGTC,-1.37
11,TAGTGGTCAGAGTACAGCCGGC,-1.02
12,TTGTGCCACATTTTGTCTCTGG,-0.0935

# Target: SAMD3
# Assay: as above
# Conditions: shRNA
row,Sequence,sensor-assay potency score (higher = more potent)
1,TTCAACATGTCTTCATCTGTGT,0.839
2,TTGTTTCACATTTCTTCTCTGT,0.377
3,TAAAACATAGGACTTCGTCCAC,0.0328
4,TTAACTTCCAACACAGGTGTGG,0.183
5,TTCTCCACCAACCAACTGCAGA,-1.35
6,TTGCTCATCATCTTCTATGGGT,0.349
7,TTGAAATCTATGAACTAGCTCT,0.87
8,TTCTGCTCTGCTAACATGCATT,-1.16
9,TGTAACACAGTCGTCCACCTTT,-0.369
10,TAAATCCATCAGAACAGCCTGG,-0.235
11,TTTTTCTCCACCAACCAACTGC,-0.0677
